# Results as given in ChEMBL document CHEMBL1201862, “PubChem BioAssay data set” (2004).
# Among all 340,000 compounds or so, about 12,000 (3.5%) were called active. Inconclusive results (about 18%) are left out. The rule behind the calls is not given here. The sample as a whole holds a higher share of actives than the screen did.
# Assay: qHTS Assay for Inhibitors of Hepatitis C Virus (HCV).
# Assay type: functional
# Conditions: read-out: Potency
row,Compound,AC50
1,[N-]=[N+]=NC[C@H](Cc1ccccc1)N1CC[C@@H](OCc2ccccc2)CCC1=O,100 µM (active)
2,COc1ccc([C@@]23Oc4cc(OC)cc(OC)c4[C@]2(O)[C@H](O)[C@H](C(=O)N(C)C)[C@H]3c2ccccc2)cc1 [ROCAGLAMIDE],100 µM (active)
3,Cl.N[C@@H](CCC(=O)O)C(=O)O [GLUTAMIC ACID HYDROCHLORIDE],1.12 µM (active)
4,CO[C@H]1/C=C\O[C@@]2(C)Oc3c(C)c(O)c4c(O)c(c5c(c4c3C2=O)=NC2(CCN(CC(C)C)CC2)N=5)NC(=O)/C(C)=C\C=C/[C@H](C)[C@H](O)[C@@H](C)[C@@H](O)[C@@H](C)[C@H](OC(C)=O)[C@@H]1C,158 µM (active)
5,O=C(O)c1cc(O)c2c(c1)[C@@H]([C@H]1c3cc(C(=O)O)cc(O)c3C(=O)c3c(O[C@@H]4O[C@H](CO)[C@@H](O)[C@H](O)[C@H]4O)cccc31)c1cccc(OC3O[C@H](CO)[C@@H](O)[C@H](O)[C@H]3O)c1C2=O (stereo partly specified),79.4 µM (active)
6,C#CC(=O)N(c1cc(OC)ccc1OC)C(C(=O)NC1CCCC1)c1cccs1 (stereo unspecified),112 µM (active)
